Compound activity (PubChem BioAssay)
Most compounds without a hit are left out; they make up all but 5.8% or so of the library.
MCF10A rerep – A quantitative high throughput screen for small molecules that induce DNA re-replication in MCF 10a normal breast cells; AID 624296, 2012; MCF 10A DNA re-replication, Hoechst nuclear intensity, 48 h; Potency, µM (series often up to 46.1 µM), usual class: activators; 2.9% of 350,000 active; also: nearly all actives have a fitted effect of over 50% in size
KB-3-1 tox – qHTS assay for MDR1-selective chemotherapeutics: Primary screen using the parental adenocarcinoma cell KB-3-1. KB-3-1 viability, CellTiter-Glo ATP luminescence, 72 h. AID 1347075, 2019. Potency, µM (series often up to 46.1 µM), actives largely listed as cytotoxic. 1.4% of 400,000 active; also: nearly all actives have a fitted effect of over 60% in size
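KB-3-1 parental drug-naive adenocarcinoma cells in DMEM/10% FBS, incubated 72 h at 37 C with pin-transferred compounds across a concentration series. Viability by CellTiter-Glo luminescence; concentration-response curves fitted after normalization.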
PINK1 expr mod – A Quantitative High throughput Screen to Identify Chemical Modulators of PINK1 Expression; PINK1 immunofluorescence, high-content cytometry, 24 h; Potency, µM (highest dose often 76.6 µM), actives largely listed as activators; 0.2% of 410,000 active; active = well fitted activation curve with a large enough effect; inconclusive = small, poorly fitted or top-dose-only effect; cell line not stated here; also: nearly all actives have a fitted effect of over 65% in size
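PINK1 protein level read as immunofluorescence by microplate cytometer in a fixed, stained stable cell line after 24 h exposure to five compound concentrations, with CCCP as control.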
KB-V1 MDR tox – qHTS assay for MDR1-selective chemotherapeutics: Primary screen using the drug-selected MDR subline cells KB-V1 | KB-V1 MDR cells viability, CellTiter-Glo, 72 h | Potency, µM (highest dose often 46.1 µM), usual class: cytotoxic | 3.4% of 400,000 active; also: nearly all actives have a fitted effect of over 60% in size
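Drug-selected KB-V1 cells, grown in DMEM lacking phenol red with 10% FBS, receive compound titrations; after three days at 37 degrees C, surviving cell ATP is quantified by CellTiter-Glo luminescence and responses normalized and curve-fitted.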
ALOX12 inh – Primary qHTS assay for inhibitors of human arachidonate 12S-lipoxygenase (ALOX12): Round 2; Polyunsaturated fatty acid lipoxygenase ALOX12 (Homo sapiens), P18054; purified 12hLO, xylenol orange hydroperoxide absorbance; Potency, µM (top dose mostly 108 µM), most hits filed as inhibitors; 1.1% of 580,000 active
Target sequence (P18054 whole entry, looked up): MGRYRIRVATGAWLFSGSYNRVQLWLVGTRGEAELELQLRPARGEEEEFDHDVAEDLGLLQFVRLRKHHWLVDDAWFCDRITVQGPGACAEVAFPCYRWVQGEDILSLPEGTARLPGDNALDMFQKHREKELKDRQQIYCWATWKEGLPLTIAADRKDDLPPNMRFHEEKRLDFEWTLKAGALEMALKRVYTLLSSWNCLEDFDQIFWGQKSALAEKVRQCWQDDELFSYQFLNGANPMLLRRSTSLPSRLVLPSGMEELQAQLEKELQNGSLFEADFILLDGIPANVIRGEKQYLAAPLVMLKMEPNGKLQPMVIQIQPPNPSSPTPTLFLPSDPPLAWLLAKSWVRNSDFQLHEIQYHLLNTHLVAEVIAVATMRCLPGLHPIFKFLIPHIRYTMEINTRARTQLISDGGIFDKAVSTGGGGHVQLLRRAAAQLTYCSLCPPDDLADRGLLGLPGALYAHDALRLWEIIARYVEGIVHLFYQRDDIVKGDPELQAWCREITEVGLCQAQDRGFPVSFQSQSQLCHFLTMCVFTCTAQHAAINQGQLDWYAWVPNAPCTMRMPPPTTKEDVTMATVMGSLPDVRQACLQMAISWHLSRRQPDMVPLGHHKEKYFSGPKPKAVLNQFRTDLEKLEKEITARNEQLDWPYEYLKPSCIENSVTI
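Purified human 12hLO at 150 nM in 25 mM Hepes, 0.01% Triton X-100, pH 7.0, preincubated 15 min at room temperature with compound. Reaction started with 40 uM arachidonic acid, 30 min at room temperature. Hydroperoxide measured by Fe-xylenol orange, 573/405 nm absorbance ratio.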
SW480 rerep – A quantitative high throughput screen for small molecules that induce DNA re-replication in SW480 colon adenocarcinoma cells | 1.8% of 340,000 active | SW480 DNA re-replication, Hoechst DNA content imaging, 48 h | Potency, µM (series often up to 46.1 µM), usual class: activators | AID 624297, 2012; also: nearly all actives have a fitted effect of over 55% in size
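Image-based read-out: total Hoechst fluorescence of nuclei (405 nm excitation, 500-530 nm emission), with hits raising the fraction of high-intensity nuclei. SW480 colon cells incubated 48 hr with compounds at 37 C.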
Of the large screens only hits and unclear results are named; the others gave an inactive call; ! = a repeat was not active. Unless noted, calls follow the shape of the dose curve; as a rule, active = well fitted curve in the direction sought with a large enough effect; inconclusive = small, poorly fitted or top-dose-only effect, or another doubt; inactive = no such curve, though single readings can be large; an effect the other way counts as inactive or inconclusive.

Cc1ccc(C(NC(=O)COc2ccccc2C(N)=O)c2cccs2)cc1 (stereo unspecified)	none (no result: MCF10A rerep, KB-3-1 tox, PINK1 expr mod, KB-V1 MDR tox, SW480 rerep)
CNC(=O)CN(C)Cc1coc(-c2ccc(C)cc2)n1	none (no result: MCF10A rerep, KB-3-1 tox, PINK1 expr mod, KB-V1 MDR tox, SW480 rerep)
CN(Cc1cccnc1)c1nc2c(c(=O)[nH]1)CCN(Cc1cccc(F)c1F)CC2	none (no result: MCF10A rerep, KB-3-1 tox, PINK1 expr mod, KB-V1 MDR tox, SW480 rerep)
Nc1nnnn1Cc1nnc(SCc2ccccc2F)n1-c1ccccc1	none (no result: MCF10A rerep, KB-3-1 tox, PINK1 expr mod, KB-V1 MDR tox, SW480 rerep)
CCc1ccccc1NCC(=O)Nc1ccc(Cl)c(C(F)(F)F)c1	MCF10A rerep inconclusive, KB-3-1 tox inconclusive, PINK1 expr mod inconclusive, KB-V1 MDR tox 20.6µM, SW480 rerep inconclusive
Cc1cc2ccccn2c1C(=O)c1ccc(C#N)cc1	KB-3-1 tox inconclusive, KB-V1 MDR tox inconclusive, ALOX12 inh inconclusive
N#Cc1c(C(F)(F)F)cc(-c2ccccc2Cl)[nH]c1=O	MCF10A rerep 15µM, KB-3-1 tox inconclusive, KB-V1 MDR tox inconclusive, ALOX12 inh inconclusive
NC(=S)Nc1ncc(C(F)(F)F)cc1Cl	ALOX12 inh 40µM, SW480 rerep inconclusive
Cc1cc(-c2nsc(=O)o2)c(S(C)(=O)=O)s1	ALOX12 inh 8.91µM (no result: PINK1 expr mod)
COc1cc(OC)c2c(-c3cccc(-c4ccc(OC)c(OC)c4)c3)cc(=O)oc2c1	MCF10A rerep 1.3µM, SW480 rerep 2.1µM
COC(=O)c1ccccc1S(=O)(=O)N(Cc1ccco1)Cc1cc2cc(OC)ccc2[nH]c1=O	KB-V1 MDR tox 8.2µM, ALOX12 inh inconclusive
CN(C)c1ccc(C(=O)N2CCCC(CCC(=O)N3CCN(c4ccccn4)CC3)C2)cc1 (stereo unspecified)	none (no result: KB-3-1 tox, KB-V1 MDR tox)
COc1ccc(-c2nnc(CSc3nc4ccccc4c(=O)n3CC(C)C)o2)cc1OC	KB-V1 MDR tox 21µM
Cc1c(-c2ccc(Cl)cc2)oc(=O)c2c(N)n(-c3ccccc3)nc12	MCF10A rerep inconclusive, KB-3-1 tox inconclusive, KB-V1 MDR tox 21µM
CC(C)(C)N1CC(c2nc3ccccc3n2Cc2ccc3ccccc3c2)CC1=O (stereo unspecified)	none (no result: MCF10A rerep, KB-3-1 tox, PINK1 expr mod, KB-V1 MDR tox, SW480 rerep)
O=C(Nc1ccn(Cc2c(F)c(F)cc(F)c2F)n1)c1ccc(COc2ccc(Cl)cc2Cl)o1	KB-V1 MDR tox 8.2µM
O=[N+]([O-])CC(c1ccc(F)cc1)c1c[nH]c2ccccc12 (stereo unspecified)	MCF10A rerep 13µM, KB-3-1 tox inconclusive, SW480 rerep inconclusive
Cc1cccc(CN2C(=O)N/C(=C/c3cc(C)n(-c4cc(C)ccn4)c3C)C2=O)c1	MCF10A rerep inconclusive, KB-3-1 tox inconclusive (no result: ALOX12 inh)
Cc1nn(C(C)(C)C)c(OC(=O)C2CCCC2)c1S(=O)(=O)c1ccccc1	MCF10A rerep inconclusive, KB-3-1 tox 21µM, KB-V1 MDR tox inconclusive
CCCN(CCC)S(=O)(=O)c1ccc(C(=O)N2CCCc3ccccc32)cc1	MCF10A rerep 23µM, KB-3-1 tox inconclusive, KB-V1 MDR tox inconclusive, SW480 rerep inconclusive
Cc1cccc(S(=O)(=O)C(C#N)c2nc3ccccc3nc2N2CC(C)OC(C)C2)c1 (stereo unspecified)	KB-3-1 tox inconclusive, PINK1 expr mod inconclusive, KB-V1 MDR tox inconclusive, ALOX12 inh inconclusive
CC(=O)Nc1ccc(C2CC(c3ccc(Cl)cc3)=NN2c2ccccc2)cc1 (stereo unspecified)	ALOX12 inh inconclusive, SW480 rerep 1.46µM
CSCCC(NC(=O)COc1ccccc1)C(=O)OCC(=O)c1ccccc1 (stereo unspecified)	none
COc1ccc(-c2cc3nccn3c(Nc3ncccc3C(N)=O)n2)cc1OC	ALOX12 inh 1.4µM (no result: MCF10A rerep, KB-3-1 tox, PINK1 expr mod, KB-V1 MDR tox, SW480 rerep)
CCCc1nc2ccccc2n1Cc1ccccc1OC	KB-3-1 tox inconclusive, KB-V1 MDR tox 15µM
O=C(Nc1ccccc1Cc1ccccc1)c1ccccc1NS(=O)(=O)c1ccc(Cl)s1	MCF10A rerep 9.2µM, KB-3-1 tox inconclusive, PINK1 expr mod 11µM, KB-V1 MDR tox 2.6µM, ALOX12 inh inconclusive, SW480 rerep inconclusive
CC(C)C(=O)Nc1nc2cc3c(cc2s1)OCO3	none
Cc1ccc(C(=O)N2CCCN(S(C)(=O)=O)c3ccccc32)cc1C	none (no result: MCF10A rerep, KB-3-1 tox, PINK1 expr mod, KB-V1 MDR tox, SW480 rerep)
